About 930 (72%) of roughly 1,300 compounds were called active.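 The calls were made as follows: active = fitted curve reaches 40% activation signal increase at or below the top valid tested concentration in every replicate test; inconclusive = replicate tests disagree in their calls; inactive = all replicate tests inactive, including effects opposite the expected signal rise.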 The set was probably picked from earlier hits. Not all results are given here. Measured potencies and affinities stand elsewhere.
test: miR-122 inhibitors in Huh7 reporter cells, dose response, cell-based, Huh7 psiCHECK-miR122, Renilla luciferase, cherry-pick (AID 652053); details: 48 h; series mostly up to 35 µM

outcome, inactive:
Cc1nc(Nc2nc(CSc3nc4ccccc4[nH]3)cc(=O)[nH]2)nc2ccccc12
Cc1ccc2c(C)nc(Nc3nc(CSc4nc5ccccc5[nH]4)cc(=O)[nH]3)nc2c1
NC(=O)c1ccc(-n2nnnc2SCC(=O)c2ccc(O)c(O)c2)cc1
Cc1ccc(-n2nnnc2SCC(=O)N2c3ccccc3NC(=O)C2(C)C)cc1
O=C(C[C@H]1CC[C@@H]2[C@H](COC[C@H](O)CN2C(=O)C2CCCC2)O1)NCc1ccncc1
N#Cc1cnn2c1nc(N1CCCCC1)c1ccccc12
CC(C)Cc1nnc(NC(=O)Cc2ccccc2[N+](=O)[O-])s1
CCCCn1c(SCC(=O)Nc2nnc(CC)s2)nc2c1c(=O)n(C)c(=O)n2C
COc1ccccc1C(=O)Nc1ccc2c(c1)C(=O)N(C)[C@@H]1CC[C@H](CC(=O)NCc3ccc(Cl)c(Cl)c3)O[C@H]1CO2
COc1ccccc1CNC(=O)C[C@@H]1CC[C@@H]2[C@H](COc3ccc(NC(=O)Nc4ccc(F)c(F)c4)cc3C(=O)N2C)O1
COc1ccccc1C(=O)Nc1ccc2c(c1)C(=O)N(C)[C@@H]1CC[C@@H](CC(=O)NCc3ccc(Cl)c(Cl)c3)O[C@H]1CO2
COc1ccccc1C(=O)Nc1ccc2c(c1)C(=O)N(C)[C@@H]1CC[C@H](CC(=O)NCc3ccc(Cl)c(Cl)c3)O[C@@H]1CO2
COc1ccccc1CNC(=O)C[C@@H]1CC[C@@H]2[C@@H](COc3ccc(NC(=O)Nc4ccc(F)c(F)c4)cc3C(=O)N2C)O1
COc1ccccc1C(=O)Nc1ccc2c(c1)C(=O)N(C)[C@@H]1CC[C@@H](CC(=O)NCc3ccc(Cl)c(Cl)c3)O[C@@H]1CO2
O=C(c1ccccc1F)N1C[C@H]2[C@@H](c3ccccc31)[C@@H](CO)N2Cc1ccc2c(c1)OCO2
CCOc1ccc(Cl)cc1S(=O)(=O)n1cnc2cc(C)c(C)cc21
Cc1ccc(-n2nnc(-c3nccs3)n2)cc1
CCOc1ccc(CSC2=NCCN2)cc1Cl
CCCNC(=O)C[C@@H]1CC[C@H]2[C@H](COc3ccc(NC(=O)Cc4cccs4)cc3C(=O)N2C)O1
CCc1cccc(CC)c1NC(=O)COC(=O)C1(c2ccc(Cl)cc2)CCCC1
COc1ccc(OC)c(S(=O)(=O)N2CCNCC2)c1
Cn1nc(CC(=O)N2CCN(c3ccccc3)CC2)c2ccccc2c1=O
COc1cccc(C(=O)N2C[C@@H]3[C@H](c4ccccc42)[C@@H](CO)N3C(=O)c2ccc(F)cc2)c1
COc1cccc(C(=O)N2C[C@@H]3[C@H](c4ccccc42)[C@H](CO)N3C(=O)c2ccc(F)cc2)c1
CC(C)NC(=S)N1CCn2c(nc3ccccc32)C1
CC(C)CC(=O)NCCCN1CCN(CCCNC(=O)CC(C)C)CC1
CCOC(=O)c1ccc(-n2ccnc2)c(NC(=O)c2cccc(Br)c2)c1
Cn1cnc(S(=O)(=O)N2C[C@@H](O)COC[C@H]3O[C@@H](CC(=O)NC4CCCC4)CC[C@@H]32)c1
CCOC(=O)CN1C(=O)C(C)(C)Oc2ccc(C(=O)Nc3ccccc3)cc21
CC(=O)N1[C@H](CNC(=O)C2CC2)[C@@H](c2ccc(-c3ccccc3)cc2)[C@@H]1CO
Cc1cc(C)c2nc(Nc3nc(CSc4nc5ccccc5[nH]4)cc(=O)[nH]3)nc(C)c2c1
O=C(C1CCN(Cc2ccc(F)cc2)CC1)N1CCN(C/C=C/c2ccccc2)CC1
CC(=O)N1CCc2cc(S(=O)(=O)NCCCN3CCN(Cc4ccccc4)CC3)ccc21
COc1ccc(-c2cc(NC(C)=O)c3ncc(-c4cc(OC)c(OC)c(OC)c4)n3c2)cn1
N#C/C(=N\Nc1ccc(S(=O)(=O)N2CCCCC2)cc1)C(N)=S
COc1cc(S(=O)(=O)N2CCOCC2)ccc1NC(=O)CSc1n[nH]c(=O)[nH]c1=O
Cc1ccc(NC(=O)c2ccc(S(=O)(=O)N3CCOCC3)cc2)nc1
C[C@H](CO)N1C[C@H](C)[C@H](CN(C)Cc2ccc(C(F)(F)F)cc2)Oc2ccc(N(C)C)cc2CC1=O
C[C@H](CO)N1C[C@H](C)[C@H](CN(C)Cc2ccc3c(c2)OCO3)Oc2ccc(N(C)C)cc2CC1=O
COC(=O)C(CC(C)C)Oc1ccc2c(C)cc(=O)oc2c1 (configuration not stated)
CC(Oc1ccc(Cl)cc1)c1ccnn1S(=O)(=O)c1ccc(Cl)cc1 (configuration not stated)
COC(=O)c1ccccc1NC(=O)Cn1c(-c2nonc2N)nc2ccccc21
C[C@H](CO)N1C[C@H](C)[C@@H](CN(C)C(=O)Nc2cccc3ccccc23)Oc2ccc(NC(=O)Nc3cccc4ccccc34)cc2CC1=O
C[C@H]1CN([C@@H](C)CO)C(=O)Cc2cc(NC(=O)Nc3cccc4ccccc34)ccc2O[C@H]1CN(C)C(=O)Nc1cccc2ccccc12
C[C@@H]1CN([C@@H](C)CO)C(=O)Cc2cc(NC(=O)Nc3cccc4ccccc34)ccc2O[C@H]1CN(C)C(=O)Nc1cccc2ccccc12
C[C@H]1CN([C@@H](C)CO)C(=O)Cc2cc(NC(=O)Nc3cccc4ccccc34)ccc2O[C@@H]1CN(C)C(=O)Nc1cccc2ccccc12
COc1ccc(NC(=O)Nc2cccc3c2O[C@H](CN(C)Cc2ccc4c(c2)OCO4)[C@@H](C)CN([C@@H](C)CO)C3=O)cc1
FC(F)(F)c1nnc2c(Sc3ccccc3)nc3ccc(Cl)cc3n12
CCC1=NN(C(=O)c2ccccc2O)C(O)(c2ccccc2)C1 (configuration not stated)
CCC(=O)N1[C@H](CN(CC)C(=O)c2cccc(F)c2)[C@H](c2ccccc2)[C@@H]1CO
COc1ccc(CNC(=O)C(c2ccc(C)o2)N(Cc2cccs2)C(=O)Cc2cccs2)cc1 (configuration not stated)
CC(C)Cc1nc2sc3c(=O)[nH]cnc3c2c2c1CCC2
Cc1ccc(S(=O)(=O)Nc2ccc(C(=O)NCc3ccccn3)cc2)cc1
O=c1[nH]c(=O)c2[nH]c(=O)n(-c3ccccc3)c2[nH]1
CCS(=O)(=O)N1Cc2ccccc2CC1C(=O)NCC12CC3CC(CC(C3)C1)C2 (configuration not stated)
O=C(c1ccc(F)cc1)N1[C@H](CO)[C@@H]2c3ccccc3NC[C@@H]21
CCn1nc(C(=O)Nc2ccc(S(=O)(=O)Nc3nccs3)cc2)c2ccccc2c1=O
CC(C)NC(=O)N1[C@H](CO)[C@@H]2c3ccccc3N(C(=O)c3ccc(F)cc3)C[C@@H]21
CCCNC(=O)N1[C@H](CO)[C@@H]2c3ccccc3N(C(=O)c3ccc(F)cc3)C[C@@H]21
CCN(C[C@@H]1[C@@H](c2ccccc2)[C@@H](CO)N1C(=O)COC)S(C)(=O)=O
O=C(Nc1ccccc1)c1cc([N+](=O)[O-])ccc1NC1CCCCC1
Cc1cc(C)cc(NC(=O)C2CCN(c3nccs3)CC2)c1
O=C(Nc1ccccc1Br)C1CCN(S(=O)(=O)c2cccs2)CC1
CN1C(=O)c2cc(NC(=O)Cc3cccs3)ccc2OC[C@@H]2O[C@@H](CC(=O)NCC3CCCCC3)CC[C@@H]21
CN1C(=O)c2cc(NC(=O)NC3CCCC3)ccc2OC[C@H]2O[C@@H](CC(=O)O)CC[C@H]21
Cc1ccc(CC(=O)N(Cc2ccccc2)c2ccccn2)cc1
Cc1ccc(-c2nc(CSCC(=O)NCCN3CCN(Cc4ccccc4)CC3)c(C)o2)cc1
CCCc1cc(=O)oc2cc(OCc3nn[nH]n3)ccc12
COc1ccccc1CNC(=O)C[C@@H]1CC[C@H]2[C@@H](COc3ccc(NS(=O)(=O)c4ccc(C)cc4)cc3C(=O)N2C)O1
COc1ccccc1CNC(=O)C[C@H]1CC[C@@H]2[C@H](COc3ccc(NS(=O)(=O)c4ccc(C)cc4)cc3C(=O)N2C)O1
COc1ccccc1CNC(=O)C[C@@H]1CC[C@@H]2[C@H](COc3ccc(NS(=O)(=O)c4ccc(C)cc4)cc3C(=O)N2C)O1
COc1ccccc1CNC(=O)C[C@@H]1CC[C@@H]2[C@H](COc3ccc(NC(C)=O)cc3C(=O)N2C)O1
COc1ccccc1CNC(=O)C[C@H]1CC[C@@H]2[C@@H](COc3ccc(NC(C)=O)cc3C(=O)N2C)O1
CCOCc1nnc(NS(C)(=O)=O)s1
CS(=O)(=O)N1N=C(c2ccc(Cl)cc2)CC1c1cccs1 (configuration not stated)
c1ccc2c(c1)ccc1nnnn12
Cc1cccc(-c2nnc(-c3cccc4ccccc34)o2)c1
OC(COC(c1ccc(Cl)cc1)c1ccc(Cl)cc1)CN1CCCC1 (configuration not stated)
COc1ccccc1CNC(=O)C[C@H]1CC[C@@H]2[C@@H](COc3ccc(NC(=O)Nc4ccc(F)c(F)c4)cc3C(=O)N2C)O1
CC1CCCC(NC(=O)COC(=O)c2ccccc2NC(=O)c2ccco2)C1C (configuration not stated)
Nc1nonc1C(=O)N1CCCC1
CCOc1ccccc1N1CCN(C(=O)c2ccc3[nH]c(C)c(C)c3c2)CC1
COc1ccccc1N1CCN(C2CC(=O)N(c3cccc(Cl)c3)C2=O)CC1 (configuration not stated)
COc1ccccc1N1CCN(C(=O)c2ccc(Cn3c(=O)[nH]c4ccsc4c3=O)cc2)CC1
COC(=O)c1ccc(/C=N/OCC(=O)NC2CCCCCCC2)cc1
O=C(CN(C1CCCCC1)S(=O)(=O)c1ccc(Cl)cc1)NCc1cccnc1
Cc1ccc(C)c(NC(=O)CSc2nnc(CCNC(=O)OC(C)(C)C)o2)c1

Source: PubChem BioAssay AID652053 (Broad Institute, 2013)
